Out of some 63,000 compounds screened, about 1,100 (1.7%) were called active. The sample as a whole holds a higher share of actives than the screen did. Results with a measured potency or affinity are listed apart. Values without a mark were called inactive.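 Rule for the calls: active = compounds whose percent cytotoxicity in the single-dose primary screen, scaled between solvent and toxic-drug controls, exceeds 50; inactive = the rest.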
assay: viability loss of HPDE-C7K cells – cell-based, fluorescence, HTS, primary screen (AID 431); details: HPDE-C7K KRASV12 cells, Alamar Blue viability, 48 h; at 10 µM; hits give high values;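 note: 0% = DMSO solvent wells and 100% = doxorubicin-treated wells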

Row | SMILES | cytotoxicity
1 | Oc1ccccc1-c1cc(-c2cccc(F)c2)n[nH]1 | 16.2%
2 | COc1cc(C(=O)N2CCN(c3ccc(C)cc3C)CC2)cc(OC)c1OC | 28.6%
3 | c1cncc(C(c2nnnn2C2CCCC2)N2CCCC2)c1 (centres undefined) | 6%
4 | COc1ccccc1OCc1nnc(SCC(=O)Nc2ccc(C)cc2)n1C | -9.9%
5 | COc1ccc(NC(=O)C2CCCN(S(=O)(=O)c3cnc[nH]3)C2)cc1 (centres undefined) | -5.3%
6 | Cc1cc(Cl)ccc1OCCCC(N)=O | -7%
7 | CCOC(=O)c1c(NC(=O)CSc2nc3c(c(=O)n(C)c(=O)n3C)n2C(C)C)sc(C)c1C | 77.5% (active)
8 | CCCCNC(=O)c1c(N)n(/N=C/c2ccccn2)c2nc3ccccc3nc12 | 38.1%
9 | FC(F)(F)c1cccc(N2CCN(Cc3cccnc3)CC2)c1 | 21.8%
10 | Cc1ccc2nc(NCc3ccccc3)[nH]c2c1 | 85% (active)
11 | CCOC(=O)Nc1ccc2c(c1)N(C(=O)CCN(C)C)c1ccccc1S2 | 15%
12 | Cc1ccccc1-n1c(C)nnc1SCC(=O)NCC1CCCO1 (centres undefined) | -1.6%
13 | COc1ccc(S(=O)(=O)NC2CCCC2)cc1Br | 8.9%
14 | CCOC(=O)c1nnn(-c2nonc2N)c1COc1ccccc1 | -16.7%
15 | CCOC(=O)C1=CN(C)C=C(C(=O)OCC)C1c1ccsc1 | 6.2%
16 | Cc1ccc(NC(=O)CSc2nnc(-c3ccco3)c(-c3ccco3)n2)cc1 | 90.7% (active)
17 | Cn1c(C(=O)Nc2ccc3c(c2)OCCO3)cc2c(=O)n(C)c3ccccc3c21 | 48.6%

Row | SMILES | cytotoxicity
18 | CCN(CC)CCNc1nc(-c2ccco2)c2c(c1C#N)CC(C)(C)OC2 | -15.7%
19 | Cc1cccc(N2CCN(c3cc(C)nc4nnnn34)CC2C)c1 (centres undefined) | -38.8%
20 | CS(=O)(=O)NCCCc1ccccc1 | -3.7%
21 | COC(=O)C1=C(N)Oc2cc(C)oc(=O)c2C1c1ccncc1 (centres undefined) | -2.1%
22 | COc1ccc(C(=O)Oc2ccc(C(C)=O)cc2)c(OC)c1 | 3.6%
23 | COc1ccc(C2c3c(-c4ccccc4O)n[nH]c3C(=O)N2CCc2ccc(OC)c(OC)c2)cc1 (centres undefined) | 51.4% (active)
24 | Cc1nc2sc3c(c2c2nnc(SCC(=O)NCc4ccco4)n12)CCCC3 | 5.1%
25 | O=C1CC(O)(C(F)(F)F)Oc2c1ccc1ccccc21 (centres undefined) | 88.6% (active)
26 | C=CCN1C(=Nc2ccccc2)SC/C1=C\C(=O)OC | -1.6%
27 | COc1cccc(-c2nc(N3CCCCC3C)c3ccccc3n2)c1O (centres undefined) | 63.1% (active)
28 | CCOC(=O)C1=C(N)Oc2cc(C)oc(=O)c2C1c1cccnc1 (centres undefined) | 4.4%
29 | NC(=O)c1ccsc1NC(=O)c1nc(-c2ccccc2)n(-c2ccccc2)n1 | 9.4%
30 | O=C(CCc1ccccc1)Nc1ccc(NC(=O)c2ccco2)cc1 | -8.3%
31 | CCc1ccc2oc(-c3cccc(NC(=O)c4cccnc4)c3)nc2c1 | 10.6%
32 | Cc1cc(C)n(S(=O)(=O)c2cccc(Cl)c2Cl)n1 | -9.2%
33 | O=C(CCC1CCCC1)Nc1ccon1 | -5.5%
34 | N=c1c2c(-c3ccccc3)c(-c3ccccc3)oc2ncn1CCCN1CCOCC1 | 55.5% (active)

— PubChem BioAssay AID431 (Sanford-Burnham Center for Chemical Genomics, 2006)
